Screening results from PubChem.
Hits are enriched below; roughly 18% of the tested compounds scored in any of these assays.
DT40 TDP1 no CPT – qHTS for Inhibitors of human tyrosyl-DNA phosphodiesterase 1 (TDP1): qHTS in cells in absence of CPT; DT40 Tdp1-/- hTDP1 cells, no CPT, ATP luminescence, 48 h; hit rate 15% among 420,000; AID 686978, 2013; Potency, µM (highest dose often 46.2 µM), inactives show at the top dose activity change, negative = growth inhibition, hits mostly inhibitors; also: nearly all actives have a fitted effect of over 55% in size
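Cells were dispensed at 400 per well, compounds added by pin tool, plates incubated ≥48 hr at 37 °C, then CellTiter-Glo added for 30 min at room temperature before luminescence reading. Line: DT40 Tdp1-/- complemented with hTDP1; camptothecin omitted.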
TDP1 inh – qHTS Assay for Inhibitors of Tyrosyl-DNA Phosphodiesterase (TDP1); Potency, µM (series often up to 130 µM), inactives show at the top dose activity change, negative = inhibition, usual class: inhibitors; Tyrosyl-DNA phosphodiesterase 1 (Homo sapiens), Q9NUW8; recombinant TDP1, AlphaScreen DNA substrate cleavage; hit rate 0.28% among 350,000; also: nearly all actives have a fitted effect of over 40% in size
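E. coli-derived human Tdp1, 1 nM final. Cpd preinc 15 min RT; substrate 15 nM final, 5 min RT; AS bead mix 10 ug/ml final, 10 min RT. Signal loss = tyrosine-FITC cleavage. No-enzyme wells = max signal.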
KAT2A inh – qHTS Assay for Inhibitors of GCN5L2; Histone acetyltransferase KAT2A (Homo sapiens), Q92830; GCN5L2 HAT assay, ThioGlo1 CoA-SH fluorescence; Potency, µM (top dose mostly 58.9 µM), inactives show top-dose activity change, negative = inhibition, actives largely listed as inhibitors; hit rate 0.21% among 390,000; AID 504327, 2011
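Free CoA generated was detected with ThioGlo1 (50uM) fluorescence at Ex340nm/Em540nm, read immediately and after 20 min at room temperature. Enzyme, 20 nM in HEPES pH 7.5 buffer, saw compounds 15 min before adding 75uM H3(1-25) peptide and 70uM acetyl-CoA.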
PLK1 PBD inh – qHTS for Inhibitors of PLK1-PDB (polo-like kinase 1 - polo-box domain): Primary Screen | Serine/threonine-protein kinase PLK1 (Homo sapiens), P53350 | Plk1 PBD binding of FITC phosphopeptide, fluorescence polarization | Potency, µM, for inactives: max response, negative = inhibition, actives largely listed as inhibitors | hit rate 2.8% among 360,000; also: series mostly up to about 57 µM; nearly all actives have a fitted effect of over 65% in size
VDR inhibitor – Inhibitors of the vitamin D receptor (VDR): qHTS; AID 504847, 2011; hit rate 0.93% among 400,000; VDR-SRC2-3 peptide fluorescence polarization, 2 h; Potency, µM, for inactives: max response, negative = inhibition, usual class: inhibitors; Vitamin D3 receptor (Homo sapiens), P11473
Target sequence (P11473 whole entry, looked up): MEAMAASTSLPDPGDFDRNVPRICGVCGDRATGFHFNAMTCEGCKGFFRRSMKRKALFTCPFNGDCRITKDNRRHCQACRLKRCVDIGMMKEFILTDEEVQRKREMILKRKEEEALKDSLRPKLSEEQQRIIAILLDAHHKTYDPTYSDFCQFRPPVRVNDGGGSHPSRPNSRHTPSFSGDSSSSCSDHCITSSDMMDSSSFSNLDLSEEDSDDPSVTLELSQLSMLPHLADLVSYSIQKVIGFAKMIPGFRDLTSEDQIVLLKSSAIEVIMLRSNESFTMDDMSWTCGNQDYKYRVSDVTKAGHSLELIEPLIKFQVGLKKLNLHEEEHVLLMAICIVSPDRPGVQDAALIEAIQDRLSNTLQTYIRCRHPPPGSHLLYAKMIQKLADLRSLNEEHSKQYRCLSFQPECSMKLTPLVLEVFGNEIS
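Reagent solutions, kept cold and dark, are dispensed first; compounds are then pinned in at 23 nl, plates briefly spun, and incubated 2 h at ambient temperature. Inhibition of VDR–SRC2-3 peptide binding is read by fluorescence polarization.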
TDP1 cell CPT – qHTS for Inhibitors of human tyrosyl-DNA phosphodiesterase 1 (TDP1): qHTS in cells in presence of CPT | chicken DT40 Tdp1-/-;hTDP1 cells + 20 nM CPT, ATP luminescence, 48 h | Potency, µM (titrated, usually from 46.2 µM), for the others: top-dose activity change, negative = growth inhibition, hits mostly inhibitors | hit rate 12% among 420,000; also: nearly all actives have a fitted effect of over 55% in size
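Chicken DT40 Tdp1-/- cells stably complemented with human TDP1 were seeded at 400 cells/well in medium containing 20 nM camptothecin, exposed to pin-transferred compounds, and grown at 37 °C for at least 48 hr. Viability was read as ATP luminescence.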
* hit, by the source's call; ? = inconclusive; . = no result given; [ ] = dose if it differs, or a comment. Calls follow the shape of the dose curve; as a rule, active = well fitted curve in the direction sought with a large enough effect; inconclusive = small, poorly fitted or top-dose-only effect, or another doubt; inactive = no such curve, though single readings can be large; an effect the other way counts as inactive or inconclusive. % is scaled to controls: 0 for no effect and ±100 for the full control effect; potency is read from the fitted curve at half-maximal effect.

SMILES	DT40 TDP1 no CPT	TDP1 inh	KAT2A inh	PLK1 PBD inh	VDR inhibitor	TDP1 cell CPT
CCN(CC)CCn1c(NCc2cc(OC)ccc2OC)nc2ccccc21	?	0.0%	0.5%	26.7µM*	?	?
CCc1cc(C(=O)NC2CCCc3c2cnn3-c2ccc(F)cc2F)no1 (stereo unspecified)	18.4µM*	.	.	0.7%	.	20.6µM*
COc1cc(=O)n2c(c1C(=O)NCc1ccco1)CCN(Cc1cccc(C)n1)CC2	4.9%	.	.	.	.	3.7%[9.04 µM]
COc1cccc(-c2nccc(NCc3ccc(OC)cc3OC)n2)c1	?	.	-20.6%	.	-8.0%	?
CCOC(=O)[C@]12CCC=C1N(Cc1ccccc1)C(=O)[C@H](CC(=O)NCCCCc1ccccc1)C2	20.6µM*	.	.	1.8%	.	?
Cc1ccc(C2(C)NC(=O)N(CC(=O)NCCC3=CCCCC3)C2=O)cc1 (stereo unspecified)	?	4.7%	-1.1%	-29.1%	5.6%	?
CCCNC(=O)C1(C)CCCN(C(=O)c2ccc(OC(F)F)cc2)C1 (stereo unspecified)	2.8%	.	.	-6.0%	.	2.9%
CCOC(=O)C1=C(C)N(c2ccc(OC)cc2)C(=O)/C1=C\c1ccc(O)c(OCC)c1	?	9.8%	?	-13.6%	?	23.1µM*
O=C(CN1CCCCCC1)Nc1cc(C(F)(F)F)ccc1Cl	?	3.8%	-2.2%	-3.5%	1.3%	-7.7%
CCCCCCCCCCOc1cc(OCCCCCCCCCC)cc(N(CC(=O)O)CC(=O)O)c1	.	10.8%	?	.	50.1µM*	.
COC(=O)[C@]1(Cc2ccccc2)N[C@H](c2ccc(-c3ccccc3)cc2)[C@@H]2C(=O)N(C)C(=O)[C@@H]21	?	0.8%	-9.2%	-11.1%	-4.3%	?
CCC(O)c1nc2ccccc2n1Cc1cccc(Cl)c1 (stereo unspecified)	18.4µM*	9.3%	-6.4%	.	4.3%	?
O=C(c1ccco1)N1CCC2(CC1)CCN(C(c1ccccc1)c1ccccc1)CC2	20.6µM*	.	-10.2%	.	?	?
CCc1ccc(NC(=O)N(Cc2ccco2)C(C)c2cccs2)cc1 (stereo unspecified)	?	7.1%	-14.5%	-6.0%	-1.1%	?
CCN(c1cccc(C)c1)c1nc2ccsc2c(=O)s1	-28.0%	.	-4.2%	-13.4%	-10.1%	-15.8%
C(=N\Nc1nc(Nc2ccccc2)nc(N2CCOCC2)n1)/c1c[nH]c2ccccc12	8.2µM*	7.5%	-9.3%	3.0%	-4.2%	11.6µM*
CN(C)CCCNc1ncnc2c1cnn2Cc1ccccc1Cl	-2.5%	.	-1.1%	-25.4%	-21.4%	3.9%
Cc1ccc(/C=C2\SC(=S)N(CCCC(=O)NC3CCCC3)C2=O)cc1	18.4µM*	1.8%	2.5%	-0.7%	3.2%	-22.3%
O=C(Cn1nnc(-c2ccccc2NC(=O)c2ccccc2F)n1)NC1CCCC1	-14.1%	7.1%	-5.3%	-10.6%	26.2%	-0.3%
c1csc(CNc2nc(-c3cccs3)nc3ccccc23)c1	-9.9%	1.2%	-24.6%	-1.3%	-4.2%	0.4%
